# Reference: PubChem BioAssay AID1794845 (National Center for Advancing Translational Sciences (NCATS), 2023)
# Out of some 6,900 compounds screened, fewer than 10 were called active. The call rests on the fitted dose curve; in most records, active means well fitted curve in the direction sought with a large enough effect; inconclusive means small, poorly fitted or top-dose-only effect, or another doubt; inactive means no such curve, though single readings can be large or run the other way. Not all results are given here.
# Molecular target: Metallo-beta-lactamase type 2 (Klebsiella pneumoniae) (UniProt C7C422)
# Sequence (C7C422 whole entry, looked up): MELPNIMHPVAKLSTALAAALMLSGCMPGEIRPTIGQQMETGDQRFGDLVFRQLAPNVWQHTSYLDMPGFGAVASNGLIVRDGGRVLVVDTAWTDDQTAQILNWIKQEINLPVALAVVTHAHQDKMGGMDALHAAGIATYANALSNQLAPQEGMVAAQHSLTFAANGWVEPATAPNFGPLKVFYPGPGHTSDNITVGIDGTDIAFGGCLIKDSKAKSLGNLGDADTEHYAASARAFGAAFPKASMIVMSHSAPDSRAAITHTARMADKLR
# Experiment: qHTS to identify inhibitors of the New Delhi Metallo-beta-lactamase (NDM): primary screen against the NCATS Gemini Collection; further: % of control where 0% means no effect
# Settings: NDM-1 enzyme, meropenem hydrolysis, absorbance 300 nm; series mostly up to 38.4 µM; activity % (negative = inhibition): at the top concentration
# Source text: Assay Submitter (PI): James Inglese Ph.D., Patricia Dranchak Ph.D., Mahesh Aitha Ph.D. Assay Development and Screening Technology Laboratory (ADST) National Center for Advancing Translational Sciences (NCATS), Rockville, MD National Institute of Health (NIH), Bethesda, Maryland The metallo-beta-lactamases (MBL) are a main antibiotic resistance mechanism evolved by bacteria. There is an urgent clinical need for MBL inhibitors to mitigate this growing threat. To support a machine-based learning study, qHTS has been used to experimentally test inhibitors identified by prediction tools.
# PROTOCOL TABLE (as described by Inglese et al., 2007) SEQUENCE No. (e.g., 1, 2, 3, etc.); […] (e.g., enzyme, Incubation, Reagent, etc.); VALUE; DESCRIPTION 1; NDM-1; 4 uL of 3 nM enzyme [2 nM final] in 50 mM HEPES (pH 7.0), 1 uM […], 0.01% Tween20; Use BioRaptr to dispense into Aurora black, clear bottom low base 1536-well plates 2; Compounds; 23 nL; Use Pin Tool (Wako) to transfer DMSO control and library compounds in DMSO 3; Incubate; >30 min 4; Reagent; 2 uL of 150 uM meropenem [50 uM final] 5; Incubate; 30 min. 6; Detector; Absorbance at 300 nm (bandwidth = 5 nm, 25 flashes/well) on Tecan Infinity NOTES (numbers refer to sequence above) 1; Column 1 of each plate received assay buffer without enzyme and columns 2-48 received enzyme for a final assay concentration of 2 nM. 2; Control plate contained DMSO in columns 1, 2, 3, and 4. 3; Compound interaction with enzyme. 4; Meropenem substrate was prepared in the same assay buffer as step 1 for a final assay concentration of 50 uM and added to all wells across the assay plates. 5; Substrate interaction with enzyme, plateau phase of kinetics. 6; Default reader settings were applied for absorbance read at 300 nm, bandwidth = 5 nm, 25 flashes/well. References: Inglese J, Shamu CE, Guy RK. 2007. Reporting data from high-throughput screening of small-molecule libraries. Nat Chem Biol. doi:10.1038/nchembio0807-438 Yasgar A, Shinn P, Jadhav A, Auld D, Michael S, Zheng W, Austin CP, Inglese J, Simeonov A. 2008. Compound Management for Quantitative High-Throughput Screening. J Lab Autom 13:79 - 89. doi:10.1016/j.jala.2007.12.004
row,SMILES,activity % (negative = inhibition)
1,CN1C(=O)[C@H]2CN(Cc3cn[nH]c3-c3cccs3)C[C@H]2C1=O,1.58% (inactive)
2,CCOCCn1c(=O)[nH]c2cc(C(=O)NCCn3cnnc3)ccc21,3.21% (inactive)
3,Cn1cnnc1-c1nn(C)c2c1CNCC2,3.66% (inactive)
4,COc1ccc(-c2nc(N3CCOCC3)cc3c2CN(Cc2ccccc2)C3=O)cn1,2.36% [at 57.5 µM] (inactive)
5,O=C(c1ccc(Cl)cc1)N1CCN(Cc2ccccc2-c2cccnc2)CC1,11.2% (inactive)
6,CCOCCn1nc(C)cc1C(=O)N[C@H]1[C@H]2CCO[C@H]2[C@@H]1N(C)C,-0.113% (inactive)
7,CCn1c(CO)nnc1C1CC(NC(=O)c2[nH]c3ccc(OC)cc3c2C)C1 (stereo not given),13.2% (inactive)
8,O=C(NCCCc1ccccc1F)[C@@]12CNC[C@@H]1CN(Cc1ccccc1)C2,2.98% (inactive)
9,CCCNc1ccc2nncn2n1,-0.753% (inactive)
10,COc1cc(OC)cc(-c2onc(C)c2C(=O)NCc2ccccc2C)c1,0.744% (inactive)
11,CS(=O)(=O)NC[C@H]1Cn2ccnc2CO1,-0.563% [at 77.1 µM] (inactive)
12,Cc1noc(C)c1[S+](=O)([O-])N1CCc2nc(-c3ccccc3)nc(-c3ccc(Cl)cc3)c2C1,6.08% (inactive)
13,Cc1ccc2nc(C(NC(=O)C3CCN(CC(N)=O)CC3)C(C)C)[nH]c2c1 (stereo not given),-0.481% (inactive)
14,COc1cc2c(cc1NS(C)(=O)=O)C(c1cccc3c1OCO3)CC(=O)N2 (stereo not given),0.737% (inactive)
15,Cn1cc(-c2ccc3c(n2)CN(Cc2ccc(F)cc2)C(=O)CO3)cn1,8.04% [at 57.5 µM] (inactive)
16,Cc1nn(-c2ccccc2)c(C)c1Cc1nc(C(C)C)no1,10.3% (inactive)
17,Cn1cncc1C(=O)N1CCC2(CC1)CNC(C(=O)O)C2 (stereo not given),43.9% (inactive)
18,COc1cccc(N2CCN(C(=O)c3noc(-c4ccc(C)cc4)n3)CC2)c1,4.04% (inactive)
19,CCc1c(C)nn(CCNC(=O)c2cc(S(N)(=O)=O)ccc2F)c1C,-0.662% (inactive)
20,COc1cc(F)ccc1-c1nc(-c2c(C)noc2C)cc2cc(C)oc12,27.1% [at 57.5 µM] (inactive)
21,COCCCN(CCC(=O)NCc1ccc2c(c1)OCO2)C(=O)c1cc(C)oc1C,-9.84% (inactive)
22,Cc1cnc(CCNS(=O)(=O)c2cccc(F)c2)n1C(C)C,0.39% (inactive)
23,Cc1cccnc1NCCNC(=O)c1ccc(S(N)(=O)=O)cc1,13% (inactive)
24,CCCN1CCC2(CCN([S+](=O)([O-])c3cccs3)CC2)Oc2ccccc21,-2.6% (inactive)
25,Cc1ccc(C(=O)N2CCCC2C(=O)N2CCCC2c2nc3ccncc3[nH]2)cc1 (stereo not given),0.286% (inactive)
26,O=C(c1ccoc1)N1CCN(c2cc(C3CC3)ncn2)CC(O)C1 (stereo not given),18.2% (inactive)
27,Cc1n[nH]c(C)c1CNC(=O)C1CCN(c2cn[nH]c(=O)c2)C1 (stereo not given),10.8% (inactive)
28,COCCC1(NC(=O)C2CC2)CCN(C(=O)c2ccccn2)CC1,5.91% (inactive)
29,O=C1CC2(CCN(C(=O)c3ccccn3)C2)Nc2ccccc2N1 (stereo not given),-2.18% (inactive)
30,O=C1Cc2c(-c3ccccc3OCc3ccccc3)n[nH]c2CN1Cc1ccccn1,9.35% [at 57.5 µM] (inactive)
